ChEMBL document CHEMBL3433997, “St. Jude Leishmania screening dataset” (2016)

The compounds below were run against Hexose transporter 1 (Plasmodium falciparum) (UniProt O97467) (assay: ST_JUDE_LEISH: Cytotoxicity at 2uM final concentration against transgenic Leishmania Mexicana promastigotes LmPfHT that are glucose transport deficient and complemented with the Plasmodium falciparum hexose transporter. Activity is measured by DNA content using SYBR green in vitro).
Format: functional
With `CN1CCN(Cc2ccc(-c3ccc4c(Nc5ccc(Oc6ccccn6)cc5)ccnc4c3)o2)CC1` the inhibition was 0.11%. For `N#CCCN1CCN(Cc2cccc(-c3ccc(-c4nc5cc(C(F)(F)F)ccc5[nH]4)cc3)c2)CC1`, the inhibition was 2.73%. For `CCCC(=O)c1cnc2cc(O)ccc2c1Nc1ccccc1C`, the inhibition was 6.97%. `O=C(Nc1ccc(Cl)cc1C(=O)Nc1cccc(F)c1)c1ccc([N+](=O)[O-])cc1` gave an inhibition of 0.92%. In the case of `CO/C(=C\C=C\c1cc2cc(Cl)c(Cl)cc2[nH]1)C(=O)NC1CCN(CCNc2ccccc2)CC1`, the inhibition was -1.2%. `O=C(c1ccc(F)c2ccccc12)N1CCc2cc3nccc(N4CCN5CCC[C@H]5C4)c3cc21` showed an inhibition of 1.16%. `COc1ccc(CNc2nc(Nc3cccc(C#N)c3)nc(Nc3cccc(C#N)c3)n2)cc1Cl` was tested, and the inhibition was 0.95%. In the case of `N=C(N)NC(=O)Nc1cc(Cl)c(Br)c(Cl)c1`, the inhibition was 6.09%. Compound `CCCC(C)n1ccc2c3c(N)nc(N)nc3ccc21` (stereo not given) has an inhibition of 56.9%. `COc1ccc2nccc([C@@H](O)CN3CCC(NCc4nc5ccccc5[nH]4)CC3)c2c1` showed an inhibition of -0.18%. `COC(=O)Nc1cc(C(F)(F)F)ccc1N1CCC(CNS(=O)(=O)c2ccc(OC)cc2)CC1` showed an inhibition of 4.92%. Work on `CCc1cn2c3c(cc(C(=O)N[C@@H](Cc4ccccc4)[C@H](O)CNCc4cccc(C)c4)cc13)N(C)S(=O)(=O)CC2` yielded an inhibition of 0.76%. For `O=C(NCCCCN1CC=C(c2ccc3c(c2OCc2ccccc2)CCCC3)CC1)c1ccc(-c2ccc(C(F)(F)F)cc2)cc1`, the inhibition was -1.29%. `CC(C)c1ncc(-c2ccncc2)c(C2CCC(CNC(=O)c3cccnc3)CC2)n1` (stereo not given) showed an inhibition of 1.25%. `CC(ON1C(N)=NC(N)=NC1(C)C)c1ccccc1` (stereo not given) gave an inhibition of 4.22%.
